Hit rate of the full screen: of about 300,000 compounds, about 22,000 (7.3%) were called active. About 2% were inconclusive and are not listed. This excerpt belongs to a sample that is enriched for actives. Unmarked numbers belong to inactive results. Cut-off read from the data, not from the text of the source: active = activity score below about -60%; inconclusive = mostly about -28% to -61%; inactive = positive scores.

The source of these data is PubChem BioAssay AID1814 (Broad Institute, 2009).

The nature of the test: Activators via SNCA 5'UTR binding, MLPCN (AID 1814). The conditions noted are these: alpha-synuclein 5'UTR reporter, activators screen; hits give low values; tested at 7.5 µM.
For `CCN(CC)C(=O)C(=O)Nc1cccc(Br)c1`, the activity score is -75.5% (active).

Turning to `Cc1ccc(/C=N/NC(=O)CSc2nc3ccccc3o2)cc1`, the activity score was -108% (active).

In the case of `CCC(NC(=O)c1cc(COc2ccc(F)c(F)c2)on1)c1ccncc1` (configuration not stated), the activity score is -78.1% (active).

In the case of `CN(C)c1nc(N)nc(CSc2nnnn2-c2cccc3ccccc23)n1`, the activity score is 68.9%.

Consider `CN(c1ccc(O)cc1)c1nc(-c2cccnc2)cs1`, for which the activity score is -137% (active).

For the compound `O=C(Cn1c(=S)nc2ccccn21)N1CCc2ccccc2C1`, the activity score is -96.2% (active).

In the case of `COc1ccc(C(=NN)c2ccc(OC)cc2)cc1`, the activity score was -133% (active).

As for `Cc1cc(O)c(NC(=O)c2ccc(C)c([N+](=O)[O-])c2)cc1C`, the activity score was -110% (active).

As to `Clc1cccc(-c2nc3nc4ccccc4nc3n2Cc2ccco2)c1`, the activity score is -77.2% (active).

Take `CCC(=C/c1sc2ccc3ccccc3c2[n+]1C)/C=C1\Sc2ccc3ccccc3c2N1C`: the activity score was -122% (active).

Regarding `O=C(Nc1ccc(Cl)cc1)c1ccsn1`, the activity score was -143% (active).

With `COc1ccc2c(c1)CCc1c(C(=O)N3CCCC3)noc1-2`, the activity score is -103% (active).

As for `Cc1cccc2cc3c(N)c(C(=O)N4CCCc5ccccc54)sc3nc12`, the activity score is 85.2%.

Consider `COc1ccc(C(=O)CC(=O)c2ccc(C)cc2)c(O)c1`, for which the activity score was -96.9% (active).

In the case of `N=c1c2c3c(sc2nc2n1CCCCC2)CCCC3`, the activity score is -89.5% (active).

As for `COC(=O)c1ccc(Sc2ccc(F)cc2)c(N)c1`, the activity score was -107% (active).

With `Cc1csc(NC(=O)Nc2ccccc2[N+](=O)[O-])n1`, the activity score is -255% (active).

In the case of `O=C(c1cc(COc2ccc(F)c(F)c2)on1)N1CCOCC1`, the activity score is -68.2% (active).

Regarding `Cc1cccc(NC(=S)Nc2ccc(Br)cc2)c1`, the activity score was -106% (active).

With `Cc1cc(Nc2ccc(Br)cc2)nc2ccccc12`, the activity score was -83.2% (active).

As for `COC(=O)c1ccc2c(C(C)(C)O)c(C(C)(C)O)[nH]c2c1`, the activity score is -87.7% (active).

`CC(O)c1ccc(OCCN(C)c2ccccn2)cc1` (configuration not stated): the activity score is -143% (active).

For `CCOC(=O)/C(C#N)=C/c1ccc(N2CCCCC2)cc1`, the activity score was -72.9% (active).

For `C=CCN(C(=O)Nc1ccc2c(c1)nc(C)n2C)c1ccccc1`, the activity score is -71.4% (active).

On to `CC(C)(C)c1cc(C(=O)N/N=C/c2ccc([N+](=O)[O-])s2)n[nH]1`, for which the activity score was 64%.

Turning to `COC(=O)c1ccc(-n2cnc3ccccc32)nc1`, the activity score is -117% (active).

For `CCOC(=O)c1ccc(NC(=O)Cc2cccs2)cc1`, the activity score is -126% (active).

With `Cn1c(=NC(=O)c2ccco2)sc2cccc(F)c21`, the activity score is -151% (active).

Take `COc1ccc(-c2onc3ccc(C(C)=O)cc23)cc1`: the activity score was -120% (active).

For `O=C(NNC(=S)Nc1ccc(Br)cc1Cl)c1ccco1`, the activity score was -157% (active).

Consider `O=c1c2c(nc3cc(-c4cccc(Cl)c4)[nH]n13)CCCC2`, for which the activity score was 18.5%.

`CCOC(=O)N1CCN(S(=O)(=O)c2ccc(C(=O)Nc3ccc(F)cc3F)cc2)CC1`: the activity score was 69.5%.

For the compound `c1ccc(-c2csc(N3CCc4ccccc4C3)n2)cc1`, the activity score was -117% (active).

On to `Cc1cc(Br)ccc1NC(=S)NC1CCCC1`, for which the activity score was -66.7% (active).

As for `CCc1ccccc1NC(=O)c1cc(-c2ccc3c(c2)OCO3)on1`, the activity score was -145% (active).

With `CCS(=O)(=O)n1nc(-c2ccc(OC)cc2)nc1SC`, the activity score is -98.6% (active).

As for `CCNc1nc(-c2cc3ccccc3o2)cs1`, the activity score was -187% (active).

For `NS(=O)(=O)c1ccccc1NC(=O)c1c(O)c2ccccc2[nH]c1=O`, the activity score is -64.6% (active).

On to `COc1cccc(C(=O)Nc2ccc(NC(=O)c3ccco3)cn2)c1`, for which the activity score was -135% (active).

Regarding `CC1CCc2sc3nc(N4CCN(CCO)CC4)n4ncnc4c3c2C1` (configuration not stated), the activity score was -73.1% (active).

As to `O=C(CSc1ccc(-c2ccc(-n3cccn3)cc2)nn1)Nc1ccc([N+](=O)[O-])cc1`, the activity score was -99.7% (active).

`CC(=O)Nc1ccc(/C=C/C(=O)c2ccccc2)cc1`: the activity score is -201% (active).

Consider `O=C(NCCc1ccccc1)c1ccc2c(c1)N(Cc1ccccc1)CCS2`, for which the activity score was -105% (active).

Consider `COc1ccc(/C(O)=C2/C(=O)C(=O)N(CCCN(C)C)C2c2ccccc2)cc1OC` (configuration not stated), for which the activity score is -86.9% (active).

With `O=C(NC(=S)Nc1ccc(Cl)cc1Cl)C1CC1`, the activity score was -107% (active).

`O=C(Nc1ccc([N+](=O)[O-])cc1)OCCc1ccccn1`: the activity score was -144% (active).

For `COc1ccc(-c2cc(C(=O)NC(Cc3c[nH]c4ccccc34)C(=O)O)c(C)o2)cc1OC` (configuration not stated), the activity score was -104% (active).

Consider `COc1ccc(OCc2ccc(-c3nc4ccccc4c(=O)n3N)o2)cc1`, for which the activity score was -143% (active).

As to `Cc1nc(-c2ccccc2)sc1C(=O)/C=C/N(C)C`, the activity score was -76.2% (active).

Consider `O=[N+]([O-])c1cccc(/C=N/Nc2ncc(Br)cn2)c1`, for which the activity score was -194% (active).

On to `Oc1ccc2ccccc2c1N=Nc1nccs1`, for which the activity score is 87.4%.

As for `COc1cc2ccccc2cc1C(=O)Nc1ccccc1C`, the activity score is -118% (active).

As to `COc1ccc(C2Nc3ccccc3C(=O)N2c2ccc(Cl)cc2)cc1Cn1cc([N+](=O)[O-])cn1` (configuration not stated), the activity score is -111% (active).

As to `CCCOc1cccc(C(=O)Nc2nnn(CCC)n2)c1`, the activity score was -87.6% (active).

With `O=C(NC(Nc1nc2ccc([N+](=O)[O-])cc2s1)(C(F)(F)F)C(F)(F)F)c1ccccc1`, the activity score was 94.1%.

Regarding `COC(=O)c1ccc(CNC(=O)c2ccc3oc(C(C)C)nc3c2)cc1`, the activity score was -95.9% (active).

Regarding `Cc1noc(C)c1/C=N/Nc1ccc2ccccc2n1`, the activity score is -146% (active).

As to `COc1ccccc1CSc1nc2ccccc2[nH]1`, the activity score is -156% (active).

For the compound `Cc1nc2ccccc2nc(=O)c1NNc1ccc([N+](=O)[O-])cc1`, the activity score is -109% (active).

In the case of `O=C(Nc1ccc(O)cc1)c1ccc(NC(=O)c2ccco2)cc1`, the activity score was -72.7% (active).

Take `CC(/C=N/NC(=O)c1cc(-c2ccc3ccccc3c2)n[nH]1)=C\c1ccco1`: the activity score is -220% (active).

With `C/C(=N\NS(=O)(=O)c1ccc(Cl)cc1)c1ccc(NC(=O)c2ccco2)cc1`, the activity score is -87.4% (active).

For the compound `Cc1c(NC(=O)c2coc(=O)c(Br)c2)c(=O)n(-c2ccccc2)n1C`, the activity score is -75.7% (active).

Consider `Cc1ccc(-c2nc(C#N)c(NCCCn3ccnc3)o2)cc1`, for which the activity score was -87% (active).

`COc1ccccc1NC(=O)c1ccc(C)s1`: the activity score was -227% (active).

As for `COC(=O)c1c(NC(=O)COc2ccc(Cl)cc2Cl)sc2c1CC(C)(C)NC2(C)C`, the activity score is 102%.

Turning to `COc1ccc(Nc2nnc(C)c3ccccc23)cc1`, the activity score is -67.1% (active).

Take `CNC(=S)N/N=C/c1ccc(N2CCOCC2)s1`: the activity score is -100% (active).

For the compound `COc1cc(CNc2ncn[nH]2)ccc1OCc1ccccc1C`, the activity score is -65.6% (active).

For `CSC(=S)N/N=C/c1c[nH]c2ccccc12`, the activity score was -107% (active).

Turning to `O=C(CN1C(=O)S/C(=C\c2ccccc2Cl)C1=O)NC1C=CS(=O)(=O)C1` (configuration not stated), the activity score was -83.8% (active).

On to `Cc1cc(C(=O)N/N=C\C(Br)=C\c2ccccc2)c(C)o1`, for which the activity score is -124% (active).

For `CCCC(=O)Nc1ccc2c(c1)nc1n2CCSC1`, the activity score is -94.7% (active).

Consider `Cc1nn2cc(-c3ccc(Cl)cc3)cnc2c1Br`, for which the activity score was -110% (active).

Take `Cc1ccc2c(c1)NCC(C(=O)NC1CCC(C)CC1)O2` (configuration not stated): the activity score is -67.9% (active).

Take `COc1ccc(C(C#N)Nc2ccc(C)cc2)cc1` (configuration not stated): the activity score is -61.8% (active).

On to `CSc1ccccc1-c1nnc(-c2ccc(Cl)cc2)o1`, for which the activity score is -146% (active).

As to `Cc1ccc(N=C2NC(=O)/C(=C/C=C/c3ccco3)S2)cc1C`, the activity score was -81.5% (active).

`c1ccc(-c2ccc(OCCN3CCOCC3)cc2)cc1`: the activity score was -93.6% (active).

As for `O=C(Nc1ccc2sc3ccccc3c(=O)c2c1)c1ccccc1Cl`, the activity score was -135% (active).

As to `CCOc1cccc2c1OC1(CCCCC1)N1N=C(c3cccnc3)CC21` (configuration not stated), the activity score was -77% (active).

As for `CN(C)c1nc(=Nc2cccc(Cl)c2)ss1`, the activity score is -64.3% (active).

On to `Nc1cc(N)nc(SCc2cccc(F)c2)n1`, for which the activity score is -147% (active).

As for `Cc1cccc(N=C2NN=C(c3c[nH]c4ccccc34)CS2)c1`, the activity score is -102% (active).

`O=C(OCC(=O)c1c[nH]c2ccccc12)c1cccc(O)c1`: the activity score was -220% (active).

As to `C[C@@H]1C[C@@H]2O[C@H]2/C=C\C=C\C(=O)Cc2c(Cl)c(O)cc(O)c2C(=O)O1`, the activity score is -113% (active).

On to `CCN(CC)c1ccc(C(=O)c2cnc(/N=C/N(C)C)s2)cc1`, for which the activity score is -64.1% (active).

As for `Cc1cccc2nc(CNc3ccc(F)cc3)cn12`, the activity score was -64.9% (active).

In the case of `CCOc1ccc(NC(=O)c2ccc(NC(=O)COC(=O)c3ccc(NC(=O)CC#N)cc3)cc2)cc1`, the activity score is -88.1% (active).

Consider `O=C(/C(=C/c1cccc(Cl)c1)c1nc2ccccc2[nH]1)c1ccccc1`, for which the activity score was -338% (active).

Take `Clc1ccc(Nc2nc(-c3cccs3)cs2)nc1`: the activity score was -244% (active).

Regarding `CCCC1=Nc2cc(C(=O)NCc3ccco3)ccc2Sc2ccccc21`, the activity score is 87.6%.

On to `COc1ccc(-c2noc(-c3ccc(C)cc3)n2)cc1`, for which the activity score is -153% (active).

Consider `Brc1ccccc1/C=N/Nc1nc2ccccc2o1`, for which the activity score was -126% (active).

`Cc1ccc(NC(=O)c2sccc2C)cc1[N+](=O)[O-]`: the activity score was -217% (active).

Turning to `COc1ccc2c3c1O[C@H]1C[C@@H](O)C=C[C@@]31CCN(C)C2`, the activity score was 62%.

Take `CC(C)n1c(O)c(N=Nc2ccccn2)c2ccccc21`: the activity score is -76.9% (active).

Regarding `O=C(Nc1ccc(Cl)c(Cl)c1)N1CC=C(c2ccccc2)CC1`, the activity score is -65.8% (active).

Turning to `CCn1c(=N)n(CC(=O)c2cccc(OC)c2)c2ccccc21`, the activity score was -124% (active).

Regarding `Cc1cccc(NC(=O)c2nc(S(=O)(=O)Cc3ccccc3)ncc2Cl)c1`, the activity score is 84.8%.

For `CCC(CC)c1nnc(NC(=O)/C=C/c2ccco2)s1`, the activity score is -153% (active).

Regarding `CC(=O)c1ccc(S(=O)(=O)N2CCN(C(=O)/C=C/c3ccc4ccccc4n3)CC2)cc1`, the activity score is 62.4%.

On to `COC(=O)c1ccc(Nc2ncnc3sccc23)cc1`, for which the activity score was -125% (active).

As to `CC1C/C(=N/NC(=O)c2cccs2)CC(C)(C)C1` (configuration not stated), the activity score is -101% (active).

As for `CC(=O)Nc1ccc(Nc2c([N+](=O)[O-])cc(S(C)(=O)=O)cc2[N+](=O)[O-])cc1`, the activity score was -75.2% (active).

In the case of `CCN1CCN(c2ccc([N+](=O)[O-])cc2C(=O)c2ccc(Cl)cc2)CC1`, the activity score is -107% (active).

Take `O=C(CSc1ccccn1)Nc1nc2c(ccc3ccccc32)s1`: the activity score was -63.2% (active).
